The values below come from paper PMC12529666, “Dysregulation of AGO2-miRNA dynamics underlies the AGO2-associated Lessel–Kreienkamp syndrome”.

To fix the notation:
B1: GCGTCTTA (ssRNA)
RNA 1: GAGUUCUACAGUCCGACGAUCCCAACGCGUCUUACACCUGGAAUUCUCGGGUGCCAA
RNA 2: UGGAGUGUGACAAUGGUGUUUG
DNA 1: GATCGTCGGACTGTAGAACTC
DNA 2: TTGGCACCCGAGAATTCCA
modifications: constant regions annealed to DNA blockers; guide miR-122 5' phosphate
B2: GTGTTTTA (ssRNA)
RNA 1: B1 RNA 1 with C28U, C31U
RNA 2: UGGAGUGUGACAAUGGUGUUUG
DNA 1: GATCGTCGGACTGTAGAACTC
DNA 2: TTGGCACCCGAGAATTCCA
modifications: constant regions annealed to DNA blockers; guide miR-122 5' phosphate
B3: ACGCCTTG (ssRNA)
RNA 1: B1 RNA 1 with G27A, U30C, A34G
RNA 2: UGGAGUGUGACAAUGGUGUUUG
DNA 1: GATCGTCGGACTGTAGAACTC
DNA 2: TTGGCACCCGAGAATTCCA
modifications: constant regions annealed to DNA blockers; guide miR-122 5' phosphate
B4: GCACCTCG (ssRNA)
RNA 1: B1 RNA 1 with G29A, U30C, U33C, A34G
RNA 2: UGGAGUGUGACAAUGGUGUUUG
DNA 1: GATCGTCGGACTGTAGAACTC
DNA 2: TTGGCACCCGAGAATTCCA
modifications: constant regions annealed to DNA blockers; guide miR-122 5' phosphate
B5: ATGTTTTG (ssRNA)
RNA 1: B1 RNA 1 with G27A, C28U, C31U, A34G
RNA 2: UGGAGUGUGACAAUGGUGUUUG
DNA 1: GATCGTCGGACTGTAGAACTC
DNA 2: TTGGCACCCGAGAATTCCA
modifications: constant regions annealed to DNA blockers; guide miR-122 5' phosphate
B6: GTGCCTTG (ssRNA)
RNA 1: B1 RNA 1 with C28U, U30C, A34G
RNA 2: UGGAGUGUGACAAUGGUGUUUG
DNA 1: GATCGTCGGACTGTAGAACTC
DNA 2: TTGGCACCCGAGAATTCCA
modifications: constant regions annealed to DNA blockers; guide miR-122 5' phosphate
B7: GTATCCTA (ssRNA)
RNA 1: B1 RNA 1 with C28U, G29A, U32C
RNA 2: UGGAGUGUGACAAUGGUGUUUG
DNA 1: GATCGTCGGACTGTAGAACTC
DNA 2: TTGGCACCCGAGAATTCCA
modifications: constant regions annealed to DNA blockers; guide miR-122 5' phosphate
B8: GCATCCCA (ssRNA)
RNA 1: B1 RNA 1 with G29A, U32C, U33C
RNA 2: UGGAGUGUGACAAUGGUGUUUG
DNA 1: GATCGTCGGACTGTAGAACTC
DNA 2: TTGGCACCCGAGAATTCCA
modifications: constant regions annealed to DNA blockers; guide miR-122 5' phosphate
B9: ATGCCCCG (ssRNA)
RNA 1: B1 RNA 1 with G27A, C28U, U30C, U32C, U33C, A34G
RNA 2: UGGAGUGUGACAAUGGUGUUUG
DNA 1: GATCGTCGGACTGTAGAACTC
DNA 2: TTGGCACCCGAGAATTCCA
modifications: constant regions annealed to DNA blockers; guide miR-122 5' phosphate
B10: GCACCCTA (ssRNA)
RNA 1: B1 RNA 1 with G29A, U30C, U32C
RNA 2: UGGAGUGUGACAAUGGUGUUUG
DNA 1: GATCGTCGGACTGTAGAACTC
DNA 2: TTGGCACCCGAGAATTCCA
modifications: constant regions annealed to DNA blockers; guide miR-122 5' phosphate
B11: ACGTTCTA (ssRNA)
RNA 1: B1 RNA 1 with G27A, C31U, U32C
RNA 2: UGGAGUGUGACAAUGGUGUUUG
DNA 1: GATCGTCGGACTGTAGAACTC
DNA 2: TTGGCACCCGAGAATTCCA
modifications: constant regions annealed to DNA blockers; guide miR-122 5' phosphate
B12: ATATCTTG (ssRNA)
RNA 1: B1 RNA 1 with G27A, C28U, G29A, A34G
RNA 2: UGGAGUGUGACAAUGGUGUUUG
DNA 1: GATCGTCGGACTGTAGAACTC
DNA 2: TTGGCACCCGAGAATTCCA
modifications: constant regions annealed to DNA blockers; guide miR-122 5' phosphate
B13: GCGTTTTA (ssRNA)
RNA 1: B1 RNA 1 with C31U
RNA 2: UGGAGUGUGACAAUGGUGUUUG
DNA 1: GATCGTCGGACTGTAGAACTC
DNA 2: TTGGCACCCGAGAATTCCA
modifications: constant regions annealed to DNA blockers; guide miR-122 5' phosphate
B14: GTGTCCTA (ssRNA)
RNA 1: B1 RNA 1 with C28U, U32C
RNA 2: UGGAGUGUGACAAUGGUGUUUG
DNA 1: GATCGTCGGACTGTAGAACTC
DNA 2: TTGGCACCCGAGAATTCCA
modifications: constant regions annealed to DNA blockers; guide miR-122 5' phosphate
B15: ACGTCCTG (ssRNA)
RNA 1: B1 RNA 1 with G27A, U32C, A34G
RNA 2: UGGAGUGUGACAAUGGUGUUUG
DNA 1: GATCGTCGGACTGTAGAACTC
DNA 2: TTGGCACCCGAGAATTCCA
modifications: constant regions annealed to DNA blockers; guide miR-122 5' phosphate
B16: GTGTTTCA (ssRNA)
RNA 1: B1 RNA 1 with C28U, C31U, U33C
RNA 2: UGGAGUGUGACAAUGGUGUUUG
DNA 1: GATCGTCGGACTGTAGAACTC
DNA 2: TTGGCACCCGAGAATTCCA
modifications: constant regions annealed to DNA blockers; guide miR-122 5' phosphate
B17: ACGTCTCG (ssRNA)
RNA 1: B1 RNA 1 with G27A, U33C, A34G
RNA 2: UGGAGUGUGACAAUGGUGUUUG
DNA 1: GATCGTCGGACTGTAGAACTC
DNA 2: TTGGCACCCGAGAATTCCA
modifications: constant regions annealed to DNA blockers; guide miR-122 5' phosphate
B18: ATGCCTTA (ssRNA)
RNA 1: B1 RNA 1 with G27A, C28U, U30C
RNA 2: UGGAGUGUGACAAUGGUGUUUG
DNA 1: GATCGTCGGACTGTAGAACTC
DNA 2: TTGGCACCCGAGAATTCCA
modifications: constant regions annealed to DNA blockers; guide miR-122 5' phosphate
B19: GTACTTTA (ssRNA)
RNA 1: B1 RNA 1 with C28U, G29A, U30C, C31U
RNA 2: UGGAGUGUGACAAUGGUGUUUG
DNA 1: GATCGTCGGACTGTAGAACTC
DNA 2: TTGGCACCCGAGAATTCCA
modifications: constant regions annealed to DNA blockers; guide miR-122 5' phosphate
B20: GCGCCTCG (ssRNA)
RNA 1: B1 RNA 1 with U30C, U33C, A34G
RNA 2: UGGAGUGUGACAAUGGUGUUUG
DNA 1: GATCGTCGGACTGTAGAACTC
DNA 2: TTGGCACCCGAGAATTCCA
modifications: constant regions annealed to DNA blockers; guide miR-122 5' phosphate
B21: GCGTTTCG (ssRNA)
RNA 1: B1 RNA 1 with C31U, U33C, A34G
RNA 2: UGGAGUGUGACAAUGGUGUUUG
DNA 1: GATCGTCGGACTGTAGAACTC
DNA 2: TTGGCACCCGAGAATTCCA
modifications: constant regions annealed to DNA blockers; guide miR-122 5' phosphate
B22: GTGCCCTA (ssRNA)
RNA 1: B1 RNA 1 with C28U, U30C, U32C
RNA 2: UGGAGUGUGACAAUGGUGUUUG
DNA 1: GATCGTCGGACTGTAGAACTC
DNA 2: TTGGCACCCGAGAATTCCA
modifications: constant regions annealed to DNA blockers; guide miR-122 5' phosphate

Changes are numbered by the printed parent chain.

Sequence of AGO2 A367P (Q9UKV8 whole entry A367P/S387D/S824A/S828D/S831D/S834A): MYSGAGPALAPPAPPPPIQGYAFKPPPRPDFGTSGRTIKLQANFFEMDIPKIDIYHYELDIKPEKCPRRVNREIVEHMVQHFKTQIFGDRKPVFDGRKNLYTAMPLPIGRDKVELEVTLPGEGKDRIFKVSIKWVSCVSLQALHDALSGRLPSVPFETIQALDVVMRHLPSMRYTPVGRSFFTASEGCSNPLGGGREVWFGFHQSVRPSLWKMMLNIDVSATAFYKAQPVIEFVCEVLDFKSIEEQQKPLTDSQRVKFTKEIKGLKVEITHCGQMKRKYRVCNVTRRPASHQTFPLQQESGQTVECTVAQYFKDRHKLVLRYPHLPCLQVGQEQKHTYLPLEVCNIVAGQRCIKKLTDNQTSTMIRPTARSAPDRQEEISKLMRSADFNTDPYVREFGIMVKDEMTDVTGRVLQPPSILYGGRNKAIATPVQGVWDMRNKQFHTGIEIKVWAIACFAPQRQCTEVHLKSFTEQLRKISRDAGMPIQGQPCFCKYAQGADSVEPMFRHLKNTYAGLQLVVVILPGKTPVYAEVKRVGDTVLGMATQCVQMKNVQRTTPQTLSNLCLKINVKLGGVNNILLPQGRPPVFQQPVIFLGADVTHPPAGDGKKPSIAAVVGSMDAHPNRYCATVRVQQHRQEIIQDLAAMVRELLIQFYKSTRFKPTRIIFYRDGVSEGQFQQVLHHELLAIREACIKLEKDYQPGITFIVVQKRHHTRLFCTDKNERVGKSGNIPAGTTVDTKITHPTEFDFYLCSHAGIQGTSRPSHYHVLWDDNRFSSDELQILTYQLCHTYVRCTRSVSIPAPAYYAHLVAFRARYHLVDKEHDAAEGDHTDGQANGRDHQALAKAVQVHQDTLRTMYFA
Sequence of AGO2 T357M (Q9UKV8 whole entry T357M/S387D/S824A/S828D/S831D/S834A): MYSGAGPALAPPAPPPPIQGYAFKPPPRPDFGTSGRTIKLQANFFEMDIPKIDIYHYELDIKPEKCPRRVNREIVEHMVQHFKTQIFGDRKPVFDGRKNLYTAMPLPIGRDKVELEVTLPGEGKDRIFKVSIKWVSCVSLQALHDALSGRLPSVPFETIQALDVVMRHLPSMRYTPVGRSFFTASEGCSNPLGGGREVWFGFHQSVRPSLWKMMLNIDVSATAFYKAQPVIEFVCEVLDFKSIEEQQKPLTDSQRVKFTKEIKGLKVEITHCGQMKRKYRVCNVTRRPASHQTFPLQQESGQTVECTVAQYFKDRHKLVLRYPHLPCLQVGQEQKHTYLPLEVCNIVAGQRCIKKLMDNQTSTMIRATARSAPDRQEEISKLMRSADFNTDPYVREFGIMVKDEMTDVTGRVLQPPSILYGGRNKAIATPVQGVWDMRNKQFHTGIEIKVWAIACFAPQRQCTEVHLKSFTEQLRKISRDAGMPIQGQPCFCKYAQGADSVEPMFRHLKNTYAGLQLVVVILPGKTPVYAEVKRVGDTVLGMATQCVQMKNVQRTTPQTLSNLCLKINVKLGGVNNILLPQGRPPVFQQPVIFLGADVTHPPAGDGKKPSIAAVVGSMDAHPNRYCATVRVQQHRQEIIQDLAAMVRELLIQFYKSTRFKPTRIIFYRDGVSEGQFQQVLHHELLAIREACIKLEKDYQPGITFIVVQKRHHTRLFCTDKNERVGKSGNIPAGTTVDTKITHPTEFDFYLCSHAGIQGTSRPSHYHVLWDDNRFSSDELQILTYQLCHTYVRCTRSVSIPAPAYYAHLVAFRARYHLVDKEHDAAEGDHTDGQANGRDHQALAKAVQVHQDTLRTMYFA
Sequence of AGO2 F182del (Q9UKV8 other isoform, or with tags, fused parts or gaps S387D;S824A;S828D;S831D;S834A;del182-182): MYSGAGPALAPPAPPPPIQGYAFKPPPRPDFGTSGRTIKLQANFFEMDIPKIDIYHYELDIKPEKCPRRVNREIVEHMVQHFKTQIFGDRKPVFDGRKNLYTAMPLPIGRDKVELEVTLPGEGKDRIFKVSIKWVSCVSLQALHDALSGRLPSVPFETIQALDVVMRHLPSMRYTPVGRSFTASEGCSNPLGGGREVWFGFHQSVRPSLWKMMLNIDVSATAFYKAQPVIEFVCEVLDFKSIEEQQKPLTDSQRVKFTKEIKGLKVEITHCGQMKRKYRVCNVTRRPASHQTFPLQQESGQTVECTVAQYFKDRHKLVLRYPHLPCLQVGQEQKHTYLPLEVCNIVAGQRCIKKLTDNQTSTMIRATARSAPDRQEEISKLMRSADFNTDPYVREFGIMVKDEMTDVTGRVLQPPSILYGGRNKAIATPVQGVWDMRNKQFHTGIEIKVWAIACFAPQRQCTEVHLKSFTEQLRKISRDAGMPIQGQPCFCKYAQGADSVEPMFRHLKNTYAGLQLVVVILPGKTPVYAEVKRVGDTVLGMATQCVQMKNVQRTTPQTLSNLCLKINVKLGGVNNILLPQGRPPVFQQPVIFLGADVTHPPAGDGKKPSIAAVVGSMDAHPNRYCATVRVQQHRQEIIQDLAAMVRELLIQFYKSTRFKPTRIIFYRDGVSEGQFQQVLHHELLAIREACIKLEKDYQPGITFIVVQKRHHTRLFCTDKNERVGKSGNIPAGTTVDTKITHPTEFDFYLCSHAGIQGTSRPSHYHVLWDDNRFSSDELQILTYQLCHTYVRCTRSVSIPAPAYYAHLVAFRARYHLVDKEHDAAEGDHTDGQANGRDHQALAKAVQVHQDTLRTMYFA

For one experiment, the target named is AGO2 L192P (Homo sapiens, UniProt Q9UKV8 1-859, L192P;S387D;S824A;S828D;S831D;S834A). The experiment is described as follows: RNA Bind-n-Seq (nitrocellulose filter binding and sequencing); miR-122 guide loaded in AGO2; 60 min incubation; 30 mM Tris pH 8.0, 100 mM potassium acetate, 2 mM magnesium acetate, 0.5 mM TCEP, 0.005% NP-40, 0.01 mg/ml yeast tRNA; 3 nM AGO2-miR-122, 100 nM RNA library; 60; high values mean tight binding. Conditions: protein: recombinant; tags: His6 (N-terminal, pFastBac HTA). In a few lines: (§1)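 His-tagged AGO2 was expressed in Sf9 insect cells by baculovirus, loaded with a synthetic guide RNA, and purified by Ni-NTA and a biotinylated capture oligo. Bound RNA was extracted, reverse-transcribed, barcode-amplified and Illumina-sequenced. Fold enrichment is each sequence's read fraction divided by its input-library read fraction.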
Sequence of AGO2 L192P (Q9UKV8 whole entry L192P/S387D/S824A/S828D/S831D/S834A): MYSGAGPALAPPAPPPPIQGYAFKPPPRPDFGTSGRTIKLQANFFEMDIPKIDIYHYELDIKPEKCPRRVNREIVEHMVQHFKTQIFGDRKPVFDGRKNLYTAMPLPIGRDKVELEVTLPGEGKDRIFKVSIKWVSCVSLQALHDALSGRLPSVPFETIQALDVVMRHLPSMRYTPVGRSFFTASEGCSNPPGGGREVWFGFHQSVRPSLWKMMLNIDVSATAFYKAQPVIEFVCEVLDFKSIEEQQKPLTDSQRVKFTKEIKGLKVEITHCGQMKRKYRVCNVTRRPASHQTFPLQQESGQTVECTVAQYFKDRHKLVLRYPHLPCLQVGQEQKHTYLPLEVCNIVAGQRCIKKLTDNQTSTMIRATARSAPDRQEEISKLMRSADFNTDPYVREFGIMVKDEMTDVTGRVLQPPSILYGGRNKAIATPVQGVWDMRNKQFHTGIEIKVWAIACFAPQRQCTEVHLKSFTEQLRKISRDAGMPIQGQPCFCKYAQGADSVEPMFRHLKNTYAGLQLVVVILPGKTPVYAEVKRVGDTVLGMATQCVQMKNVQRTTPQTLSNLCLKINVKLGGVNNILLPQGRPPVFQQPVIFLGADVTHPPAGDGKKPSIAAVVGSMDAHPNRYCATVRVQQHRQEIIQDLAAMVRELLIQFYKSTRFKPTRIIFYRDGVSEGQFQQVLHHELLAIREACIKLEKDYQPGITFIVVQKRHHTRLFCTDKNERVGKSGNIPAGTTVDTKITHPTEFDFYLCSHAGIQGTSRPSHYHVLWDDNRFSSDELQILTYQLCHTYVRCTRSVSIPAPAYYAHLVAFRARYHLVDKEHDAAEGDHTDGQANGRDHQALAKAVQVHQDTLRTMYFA
Turning to B1, the binding signal was 0.473 fold enrichment over input.
Still for that read-out and setting: the result for B2 reads 0.467 fold enrichment over input; that for B3, 0.367 fold enrichment over input.
In the case of B4, the binding signal was 0.381 fold enrichment over input.
In the case of B5, the binding signal was 0.387 fold enrichment over input.
On to B6, for which the binding signal was 0.422 fold enrichment over input.
On the same count and under the same terms, with B7 the figure was 0.448 fold enrichment over input; with B8, 0.48 fold enrichment over input; with B9, 0.377 fold enrichment over input.
As for B10, the binding signal is 0.515 fold enrichment over input.
Turning to B11, the binding signal was 0.434 fold enrichment over input.
With B12, the binding signal was 0.409 fold enrichment over input.
Same read-out and setting: with B13 the figure was 0.484 fold enrichment over input; with B14, 0.451 fold enrichment over input; with B15, 0.312 fold enrichment over input.
As to B16, the binding signal is 0.477 fold enrichment over input.
On the same count and under the same terms, with B17 the figure was 0.32 fold enrichment over input; with B18, 0.434 fold enrichment over input.
Same read-out and setting: with B19 the figure was 0.446 fold enrichment over input; with B20, 0.37 fold enrichment over input.
On the same count and under the same terms, the result for B21 reads 0.361 fold enrichment over input; that for B22, 0.458 fold enrichment over input.

For a further experiment, the target named is AGO2 A367P (Homo sapiens, UniProt Q9UKV8 1-859, A367P;S387D;S824A;S828D;S831D;S834A). The experiment is described as above. To be noted: protein: recombinant; tags: His6 (N-terminal, pFastBac HTA). The gist of the method:
as §1
For B1, the binding signal is 0.2 fold enrichment over input.
On the same count and under the same terms, the result for B2 reads 0.167 fold enrichment over input.
Still for that read-out and setting: with B3 the figure was 0.164 fold enrichment over input; with B4, 0.15 fold enrichment over input; with B5, 0.134 fold enrichment over input.
As to B6, the binding signal was 0.159 fold enrichment over input.
Turning to B7, the binding signal was 0.17 fold enrichment over input.
For B8, the binding signal is 0.201 fold enrichment over input.
On to B9, for which the binding signal was 0.134 fold enrichment over input.
For B10, the binding signal is 0.214 fold enrichment over input.
On the same count and under the same terms, the result for B11 reads 0.184 fold enrichment over input; that for B12, 0.138 fold enrichment over input; that for B13, 0.173 fold enrichment over input.
Take B14: the binding signal is 0.158 fold enrichment over input.
Same read-out and setting: with B15 the figure was 0.143 fold enrichment over input.
On the same count and under the same terms, with B16 the figure was 0.178 fold enrichment over input; with B17, 0.146 fold enrichment over input; with B18, 0.179 fold enrichment over input.
The same measure, in the same setting: the result for B19 reads 0.161 fold enrichment over input.
Regarding B20, the binding signal was 0.145 fold enrichment over input.
The same measure, in the same setting: with B21 the figure was 0.139 fold enrichment over input.
The same measure, in the same setting: with B22 the figure was 0.188 fold enrichment over input.

The next experiment addresses AGO2 T357M (Homo sapiens, UniProt Q9UKV8 1-859, T357M;S387D;S824A;S828D;S831D;S834A). The experiment is described as above. To be noted: protein: recombinant; tags: His6 (N-terminal, pFastBac HTA). In a few lines: as §1
B1: the binding signal is 0.656 fold enrichment over input.
The same measure, in the same setting: the result for B2 reads 0.565 fold enrichment over input; that for B3, 0.54 fold enrichment over input; that for B4, 0.508 fold enrichment over input.
On to B5, for which the binding signal was 0.541 fold enrichment over input.
Still for that read-out and setting: the result for B6 reads 0.548 fold enrichment over input; that for B7, 0.563 fold enrichment over input.
The same measure, in the same setting: with B8 the figure was 0.628 fold enrichment over input; with B9, 0.489 fold enrichment over input.
Turning to B10, the binding signal was 0.601 fold enrichment over input.
Consider B11, for which the binding signal is 0.53 fold enrichment over input.
Consider B12, for which the binding signal was 0.513 fold enrichment over input.
In the case of B13, the binding signal is 0.582 fold enrichment over input.
The same measure, in the same setting: the result for B14 reads 0.528 fold enrichment over input.
With B15, the binding signal is 0.434 fold enrichment over input.
B16: the binding signal was 0.587 fold enrichment over input.
Same read-out and setting: with B17 the figure was 0.421 fold enrichment over input; with B18, 0.617 fold enrichment over input; with B19, 0.636 fold enrichment over input.
B20: the binding signal was 0.55 fold enrichment over input.
Turning to B21, the binding signal is 0.534 fold enrichment over input.
Same read-out and setting: the result for B22 reads 0.663 fold enrichment over input.

A further experiment has as its target AGO2 F182del (Homo sapiens, UniProt Q9UKV8 1-859, S387D;S824A;S828D;S831D;S834A;del182-182). Described as above. To be noted: protein: recombinant; tags: His6 (N-terminal, pFastBac HTA). In a few lines:
as §1
Regarding B7, the binding signal was 0.121 fold enrichment over input.
On to B8, for which the binding signal was 0.282 fold enrichment over input.
Same read-out and setting: the result for B10 reads 0.327 fold enrichment over input; that for B11, 0.195 fold enrichment over input.
